# Results taken from the supplement of paper PMC8728848.
# Shown is part of a subset that was picked to be rich in the strongest signals.
# Experiments:
# Assay in all cases: glycan array binding signal (z-score within array); higher = stronger binding
# Conditions in all cases: glycan notation: IUPAC condensed, linker removed
# Fuc(a1-2)Gal = molecular target: Fuc(a1-2)Gal
# Outline: (§1)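 Glycan array data came from 3228 arrays in the Consortium for Functional Glycomics database, and only arrays with an available protein sequence were kept. Glycan names were put into IUPAC-condensed notation, and columns mapping to the same glycan were averaged. The binding signal is a within-array Z-score, averaged across arrays of one protein sequence run at different concentrations or buffers and across linkers. A negative Z-score can be read as non-binding.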
# [1] = molecular target: Fuc(a1-2)Gal(b1-3)GlcNAc(b1-2)Man(a1-3)[Fuc(a1-2)Gal(b1-3)GlcNAc(b1-2)Man(a1-6)]Man(b1-4)GlcNAc(b1-4)GlcNAc
# Outline: as §1
# [2] = molecular target: Fuc(a1-2)Gal(b1-3)GlcNAc(b1-3)[Neu5Ac(a2-6)Gal(b1-4)GlcNAc(b1-6)]Gal(b1-4)Glc
# Outline: as §1
# Fuc(a1-2)Gal(b1-4)Glc6S = molecular target: Fuc(a1-2)Gal(b1-4)Glc6S
# Outline: as §1
# Fuc(a1-2)Gal(b1-4)GlcNAc = molecular target: Fuc(a1-2)Gal(b1-4)GlcNAc
# Outline: as §1
# Fuc(a1-2)[Gal(a1-3)]Gal = molecular target: Fuc(a1-2)[Gal(a1-3)]Gal
# Outline: as §1
# [3] = molecular target: Fuc(a1-2)[Gal(a1-3)]Gal(b1-3)GlcNAc(b1-2)Man(a1-3)[Fuc(a1-2)[Gal(a1-3)]Gal(b1-3)GlcNAc(b1-2)Man(a1-6)]Man(b1-4)GlcNAc(b1-4)[Fuc(a1-6)]GlcNAc
# Outline: as §1
# [4] = molecular target: Fuc(a1-2)[Gal(a1-3)]Gal(b1-4)GlcNAc
# Outline: as §1
# [5] = molecular target: Fuc(a1-2)[GalNAc(a1-3)]Gal(b1-4)GlcNAc(b1-2)Man(a1-3)[Fuc(a1-2)[GalNAc(a1-3)]Gal(b1-4)GlcNAc(b1-2)Man(a1-6)]Man(b1-4)GlcNAc(b1-4)GlcNAc
# Outline: as §1
# [6] = molecular target: Fuc(a1-2)[GalNAc(b1-3)]Gal
# Outline: as §1
# [7] = molecular target: Fuc(a1-3)[Gal(b1-4)]Glc6S
# Outline: as §1
# [8] = molecular target: Fuc(a1-3)[Gal(b1-4)]GlcNAc(b1-3)Gal(b1-3)[Fuc(a1-4)]GlcNAc
# Outline: as §1
# Fuc(a1-4)GlcNAc = molecular target: Fuc(a1-4)GlcNAc
# Outline: as §1
# [9] = molecular target: Gal(a1-3)Gal(b1-4)GlcNAc(b1-2)Man(a1-3)[Gal(a1-3)Gal(b1-4)GlcNAc(b1-2)Man(a1-6)]Man(b1-4)GlcNAc(b1-4)GlcNAc
# Outline: as §1
# Gal(a1-3)GalNAc = molecular target: Gal(a1-3)GalNAc
# Outline: as §1
# [10] = molecular target: Gal(a1-4)Gal(b1-3)GlcNAc(b1-2)Man(a1-3)[Gal(a1-4)Gal(b1-3)GlcNAc(b1-2)Man(a1-6)]Man(b1-4)GlcNAc(b1-4)GlcNAc
# Outline: as §1
# Gal(a1-4)Gal(b1-4)GlcNAc = molecular target: Gal(a1-4)Gal(b1-4)GlcNAc
# Outline: as §1
# [11] = molecular target: Gal(a1-4)Gal(b1-4)GlcNAc(b1-2)Man(a1-3)[Gal(a1-4)Gal(b1-4)GlcNAc(b1-2)Man(a1-6)]Man(b1-4)GlcNAc(b1-4)GlcNAc
# Outline: as §1
# Gal(a1-4)GlcNAc = molecular target: Gal(a1-4)GlcNAc
# Outline: as §1
# [12] = molecular target: Gal(b1-3)GlcNAc(b1-2)Man(a1-3)[Gal(b1-3)GlcNAc(b1-2)Man(a1-6)]Man(b1-4)GlcNAc(b1-4)GlcNAc
# Outline: as §1
# [13] = molecular target: Gal(b1-3)GlcNAc(b1-2)Man(a1-3)[Gal(b1-3)GlcNAc(b1-2)Man(a1-6)]Man(b1-4)GlcNAc(b1-4)[Fuc(a1-6)]GlcNAc
# Outline: as §1
# [14] = molecular target: Gal(b1-3)GlcNAc(b1-2)Man(a1-3)[GlcNAc(b1-4)][Gal(b1-3)GlcNAc(b1-2)Man(a1-6)]Man(b1-4)GlcNAc(b1-4)GlcNAc
# Outline: as §1
# [15] = molecular target: Gal(b1-3)GlcNAc(b1-2)[Gal(b1-3)GlcNAc(b1-6)]Man(a1-6)[Gal(b1-3)GlcNAc(b1-2)Man(a1-3)]Man(b1-4)GlcNAc(b1-4)GlcNAc
# Outline: as §1
# [16] = molecular target: Gal(b1-3)GlcNAc(b1-3)Gal(b1-3)GlcNAc
# Outline: as §1
# [17] = molecular target: Gal(b1-3)[Fuc(a1-4)]GlcNAc(b1-3)Gal(b1-4)[Fuc(a1-3)]GlcNAc
# Outline: as §1
# [18] = molecular target: Gal(b1-4)GlcNAc(a1-6)Gal(b1-4)GlcNAc
# Outline: as §1
# [19] = molecular target: Gal(b1-4)GlcNAc(b1-2)Man(a1-3)Man(b1-4)GlcNAc(b1-4)GlcNAc
# Outline: as §1
# [20] = molecular target: Gal(b1-4)GlcNAc(b1-2)Man(a1-3)[GlcNAc(b1-2)Man(a1-6)]Man(b1-4)GlcNAc(b1-4)GlcNAc
# Outline: as §1
# [21] = molecular target: Gal(b1-4)GlcNAc(b1-3)Gal(b1-4)GlcNAc(b1-2)Man(a1-3)[Gal(b1-4)GlcNAc(b1-3)Gal(b1-4)GlcNAc(b1-2)Man(a1-6)]Man(b1-4)GlcNAc(b1-4)[Fuc(a1-6)]GlcNAc
# Outline: as §1
# [22] = molecular target: Gal(b1-4)GlcNAc(b1-3)Gal(b1-4)GlcNAc(b1-3)Gal(b1-4)GlcNAc(b1-3)Gal(b1-4)GlcNAc(b1-2)[Gal(b1-4)GlcNAc(b1-3)Gal(b1-4)GlcNAc(b1-3)Gal(b1-4)GlcNAc(b1-3)Gal(b1-4)GlcNAc(b1-6)]Man(a1-6)[Gal(b1-4)GlcNAc(b1-3)Gal(b1-4)GlcNAc(b1-3)Gal(b1-4)GlcNAc(b1-3)Gal(b1-4)GlcNAc(b1-2)Man(a1-3)]Man(b1-4)GlcNAc(b1-4)[Fuc(a1-6)]GlcNAc
# Outline: as §1
# [23] = molecular target: Gal(b1-4)GlcNAc(b1-3)Gal(b1-4)GlcNAc(b1-3)Gal(b1-4)GlcNAc(b1-3)Gal(b1-4)GlcNAc(b1-3)Gal(b1-4)GlcNAc(b1-3)Gal(b1-4)GlcNAc(b1-2)Man(a1-3)[Gal(b1-4)GlcNAc(b1-3)Gal(b1-4)GlcNAc(b1-3)Gal(b1-4)GlcNAc(b1-3)Gal(b1-4)GlcNAc(b1-3)Gal(b1-4)GlcNAc(b1-3)Gal(b1-4)GlcNAc(b1-2)Man(a1-6)]Man(b1-4)GlcNAc(b1-4)GlcNAc
# Outline: as §1
# [24] = molecular target: Gal(b1-4)GlcNAc(b1-6)GalNAc
# Outline: as §1
# [25] = molecular target: Gal(b1-4)GlcNAc(b1-6)[Gal(b1-3)]GalNAc
# Outline: as §1
binder,measurement,setting,value
RBMC1 (Vibrio cholerae) (protein) QQSQRVVTADNLMYLRSGFAIDAIGTTVNNLVGGPVQGTNGGVLRAPIALDQLQSVEVTSGLYNWGGYHIVAIKFTMKDGSSVLLGSTHYASNKKVETYTVPQGKRIKQINVWTGGWLVEGFQFVY,glycan array binding signal (z-score),Fuc(a1-2)Gal,-0.366
same,glycan array binding signal (z-score),[1],1.37
same,glycan array binding signal (z-score),[2],-0.436
same,glycan array binding signal (z-score),Fuc(a1-2)Gal(b1-4)Glc6S,-0.119
same,glycan array binding signal (z-score),Fuc(a1-2)Gal(b1-4)GlcNAc,-0.362
same,glycan array binding signal (z-score),Fuc(a1-2)[Gal(a1-3)]Gal,-0.15
same,glycan array binding signal (z-score),[3],-0.324
same,glycan array binding signal (z-score),[4],-0.311
same,glycan array binding signal (z-score),[5],0.123
same,glycan array binding signal (z-score),[6],-0.299
same,glycan array binding signal (z-score),[7],-0.164
same,glycan array binding signal (z-score),[8],-0.378
same,glycan array binding signal (z-score),Fuc(a1-4)GlcNAc,-0.041
same,glycan array binding signal (z-score),[9],2.77
same,glycan array binding signal (z-score),Gal(a1-3)GalNAc,-0.237
same,glycan array binding signal (z-score),[10],1.41
same,glycan array binding signal (z-score),Gal(a1-4)Gal(b1-4)GlcNAc,-0.178
same,glycan array binding signal (z-score),[11],3.8
same,glycan array binding signal (z-score),Gal(a1-4)GlcNAc,-0.353
same,glycan array binding signal (z-score),[12],2.48
same,glycan array binding signal (z-score),[13],0.912
same,glycan array binding signal (z-score),[14],-0.049
same,glycan array binding signal (z-score),[15],-0.266
same,glycan array binding signal (z-score),[16],-0.311
same,glycan array binding signal (z-score),[17],-0.3
same,glycan array binding signal (z-score),[18],-0.36
same,glycan array binding signal (z-score),[19],-0.354
same,glycan array binding signal (z-score),[20],1.72
same,glycan array binding signal (z-score),[21],2.64
same,glycan array binding signal (z-score),[22],-0.194
same,glycan array binding signal (z-score),[23],0.712
same,glycan array binding signal (z-score),[24],-0.186
same,glycan array binding signal (z-score),[25],0.163
